Data on eight compounds can be found in PubChem BioAssay (NCATS).

Assay [1] has as its target Methanococcus maripaludis chaperonin (MmCpn) (UniProt Q6LX38). Put plainly: High-Throughput Screening for Modulators of Cytosolic Chaperonin Activity: MmCpn Primary Screen (AID 488978).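 Further: 50 nM MmCpn enzyme hydrolysing 30 µM ATP at 37 °C; 0% is about no effect.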 The method, boiled down:
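Measures ATPase turnover of the M. maripaludis chaperonin (50 nM final) against 30 uM ATP over 10 min at 37C, with compound added 5 min beforehand at room temperature. ADP is quantified by HTRF immunodetection.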

The target in assay [2] is Transient receptor potential cation channel subfamily V member 1 (Homo sapiens) (UniProt Q8NER1). Put plainly: HTS Assay for Compounds that Act as Enhancers of the Vanilloid Receptor 1 (AID 488979). Further: 0% is about no effect. The procedure, abridged:
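TRPV1 cells loaded with Fluo-8 calcium dye; compound added and Ca2+ signal (ex 480/em 520 nm) followed 3 min, then capsaicin at EC20 added and read 2 more min to detect enhancement.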

Assay [3] concerns the target D(1A) dopamine receptor (Homo sapiens) (UniProt P21728). The assay can be described thus: HTS Assay for Allosteric Agonists of the Human D1 Dopamine Receptor: Primary Screen for Agonists (AID 488981). Further: 0% is about no effect. The procedure, abridged:
(§1)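 Tetracycline-induced HEK293 Trex D1 cells with forced coupling to calcium, loaded with no-wash calcium dye; kinetic fluorescence read 180 s after compound addition for agonism, then a further 180 s after an EC20 dopamine challenge for potentiation.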

For assay [4] the target is unchanged. The assay can be described thus: HTS Assay for Allosteric Agonists of the Human D1 Dopamine Receptor: Primary Screen for Potentiators (AID 488982). Further: 0% is about no effect. The procedure, abridged:
as §1

For assay [5] the target is unchanged. Put plainly: HTS Assay for Allosteric Agonists of the Human D1 Dopamine Receptor: Primary Screen for Antagonists (AID 488983).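 Further: calcium flux response to an EC80 dopamine challenge measured with no-wash dye; nearly all actives have a fitted effect of over 65% in size.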 Further: potency means the concentration at half of the fitted maximal effect. The method, boiled down: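 Screening of inducible HEK293 T-REx D1 cells: compound first, EC80 dopamine 180 s later, each phase read kinetically for calcium over 180 s.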
The target of assay [6] is ATPase family AAA domain-containing protein 5 (Homo sapiens) (UniProt Q96QE3). Put plainly: Validation screen for small molecules that inhibit ELG1-dependent DNA repair in human embryonic kidney (HEK293T) cells expressing luciferase-tagged ELG1 (AID 493107).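 Further: cells co-treated with the DNA-damaging agent 5-fluorouridine alongside compound; series mostly up to about 46 µM; on the % scale 0 is the no-effect control and ±100 the full control effect; inhibitors lower the ELG1-luciferase luminescence signal; nearly all actives have a fitted effect of over 70% in size.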 The procedure, abridged: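 Quantitative HTS in HEK293T cells carrying luciferase-tagged ELG1, stimulated with 5-fluorouridine alongside compound for 16 hr. Loss of luciferase signal marks inhibition of ELG1 response.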

The nature of assay [7]: qHTS for Inhibitors of Cell Surface uPA Generation: Validation Assay (AID 493164).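 Further: RAW 264.7 macrophage cells exposed to compound for 18 h; 0% is about no effect.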 The procedure, abridged:
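RAW 264.7, 4000 cells/well, o/n plating; cpd 7-pt 1:5 dilution 2.45 nM–38.3 uM final; 18 h, 37 C/5% CO2; ATP-Lite, 5 s luminescence exposure.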
A general note: Quantitative high-throughput screening tests each substance at several concentrations.

A short description of assay [8]: Validation screen for small molecules that induce DNA re-replication in SW480 colon adenocarcinoma cells (AID 504364). Further: 0% is about no effect. The procedure, abridged:
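Cells are treated 48 hr with test compound, stained 40 min with Hoechst at 37 C, and scanned for nuclear fluorescence; compounds inducing re-replication increase nuclei with elevated intensity.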

Assay [9] has as its target Peptidyl-prolyl cis-trans isomerase NIMA-interacting 1 (Homo sapiens) (UniProt Q13526). Put plainly: qHTS Validation Assay to Find Inhibitors of Pin1 (AID 504536; active means well fitted inhibition curve with a large enough effect in the polarisation, with a control signal flat, not every such curve was filed as active; the % refers to the polarisation;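 further: 0% = full Pin1 enzyme wells and -100% = no-enzyme wells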). The procedure, abridged: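 Fluorescence polarization competition: compounds (titration) displace HiFluor-488-labeled Pin1-1b peptide from Pin1 (0.3 uM final) in pH 7.5 HEPES buffer with DTT, 10 min at room temperature; %Activity normalized to no-enzyme wells, curves fitted.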

In assay [10] the target is Ubiquitin carboxyl-terminal hydrolase 1 (Homo sapiens) (UniProt O94782). The assay can be described thus: Inhibitors of USP1/UAF1: Pilot qHTS (AID 504865).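 Further: rhodamine fluorescence freed from ubiquitin-rhodamine substrate followed over time; top concentration of the series differs between compounds; on the % scale 0 is the no-effect control and ±100 the full control effect; nearly all actives have a fitted effect of over 35% in size.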 The method, boiled down:
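Kinetic fluorescence assay: 1nM USP1/UAF1, 15 min compound preincubation, then 150nM Ub-Rho; 480/540 nm.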

The nature of assay [11]: qHTS for Inhibitors of ATXN expression: Validation of Cytotoxic Assay (AID 588349).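 Further: cells exposed to compound for 72 hr; on the % scale 0 is the no-effect control and ±100 the full control effect.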 The method, boiled down:
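HEK293, compound dose series, 72 hr / 37 degrees C; viability via CellTiter Glo (intracellular ATP).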

For assay [12], the target named is Thyrotropin receptor (Homo sapiens) (UniProt P16473). Put plainly: qHTS Assay for Antagonists of the Thyroid Stimulating Hormone Receptor (AID 488980). Further: series mostly up to about 58 µM; 0% is about no effect. The procedure, abridged: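 Cells expressing human TSHR (HEK293) are dispensed in HBSS/HEPES containing 70 uM RO 20-1724, compound is added, then TSH at EC80 (4 nM final). Antibody in lysis buffer follows, 30 minutes at room temperature before HTRF detection.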

For assay [13], the target named is ATP-dependent 6-phosphofructokinase (Trypanosoma brucei brucei) (UniProt O15648). The assay can be described thus: qHTS Assay to Find Inhibitors of T. brucei phosphofructokinase: hit validation (AID 492961).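 Further: luminescence reports ADP formed as PFK phosphorylates fructose-6-phosphate with ATP; series mostly up to about 51 µM; on the % scale 0 is the no-effect control and ±100 the full control effect.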 The procedure, abridged:
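Compounds titrated; %activity normalized to 0x and 1x enzyme controls, curve-fitted. Readout: ADP-Glo luminescence after 45 min room-temperature reaction of 1.25 nM PFK, 0.1 mM ATP, 0.5 mM F6P, pH 8.0.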

Assay [14] can be described thus: Validation screen for small molecules that induce genotoxicity in human embryonic kidney (HEK293T) cells expressing luciferase-tagged ELG1 (AID 493106). Further: 0% is about no effect. The method, boiled down:
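Reporter-gene quantitative HTS in HEK293T cells carrying luciferase-tagged ELG1, whose level climbs under genotoxic stress. Compound exposure lasts 16 hr at 37 °C before luciferase detection.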

In assay [15] the target is Thyrotropin-releasing hormone receptor (Homo sapiens) (UniProt P34981). The assay can be described thus: qHTS for Small Molecule Agonists and Allosteric Enhancers of Human TRH Receptor: Validation Screen for Agonists (AID 493127;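 active means calcium activation more than 3 SD above the typical response in the agonist read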;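 further: intracellular calcium rise by fluo-8 fluorescence before TRH EC20 addition; 0% is about no effect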). The conditions noted are these: TRH receptor agonist cell assay; at 2 µM; stronger effect = higher value. The procedure, abridged: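 Gq-coupled calcium mobilization in TRHR cells after compound addition, monitored kinetically with fluo-8 dye on an FDSS reader.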

Assay [16] is described as follows: Nrf2 qHTS screen for inhibitors: Validation (AID 493153; active means well fitted inhibition curve with a large enough effect in the main read-out, with a control signal flat, not every such curve was filed as active). Particulars: Potency: luciferase luminescence; viability change: measured here: cytotoxicity max response. The method, boiled down:
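Dose-response validation uses reporter A549 cells with firefly luciferase under an antioxidant response element. Compounds stay on cells 18-24 h at 37°C, and luminescence indicates Nrf2-driven transcription.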

Assay [17] deals with Galactokinase (Homo sapiens) (UniProt P51570). The assay can be described thus: qHTS Validation Assay for Inhibitors of Human Galactokinase (GALK) (AID 493189). Further: 0% is about no effect. The method, boiled down: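 Compounds were pin-transferred into ATP buffer, then GALK-galactose mix was added (final 5 nM enzyme, 100 uM galactose, 35 uM ATP). After 1 h at room temperature, remaining ATP was measured luminescently.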

Assay [18] has as its target phosphoglycerate mutase (Leishmania major) (UniProt Q4Q090). The assay can be described thus: qHTS Validation Assay to Find Inhibitors of Phosphoglycerate Mutase (AID 504548).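 Further: end-point luminescence from Kinase-GloPlus after the PGAM reaction; series mostly up to about 58 µM; on the % scale 0 is the no-effect control and ±100 the full control effect.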 The method, boiled down: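 L. major PGAM (1.25nM final) was added to substrate buffer and pinned compound, incubated 45 minutes at room temperature, then Kinase-GloPlus added; luminescence read after 10 minutes. Buffer: 100 mM TEA pH 7.6, 5 mM MgCl2, 0.01% Tween-20.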

Assay [19] deals with Phosphoglycerate kinase, glycosomal (Trypanosoma brucei brucei) (UniProt P07378). The assay can be described thus: qHTS Validation Assay to Find Inhibitors of Phosphoglycerate Kinase (AID 504547).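 Further: control wells lack PGK and mark full inhibition.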 The method, boiled down: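 PGK activity was coupled to GAPDH (100nM final), which generates the unstable substrate 1,3-bisphosphoglycerate in-well. Reactions ran 60 minutes at room temperature in 100mM TEA pH 7.6, 5mM MgCl2, 0.01% Tween-20, then Kinase-Glo Plus luminescence was read.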

Inconclusive results are not listed. Calls of active or inactive are those of the source. Unless noted, the call rests on the fitted dose curve; in most records, active means well fitted curve in the direction sought with a large enough effect; inconclusive means small, poorly fitted or top-dose-only effect, or another doubt; inactive means no such curve, though single readings can be large; an effect the other way counts as inactive or inconclusive.

Chain of Galactokinase (Homo sapiens) (P51570 whole entry, looked up): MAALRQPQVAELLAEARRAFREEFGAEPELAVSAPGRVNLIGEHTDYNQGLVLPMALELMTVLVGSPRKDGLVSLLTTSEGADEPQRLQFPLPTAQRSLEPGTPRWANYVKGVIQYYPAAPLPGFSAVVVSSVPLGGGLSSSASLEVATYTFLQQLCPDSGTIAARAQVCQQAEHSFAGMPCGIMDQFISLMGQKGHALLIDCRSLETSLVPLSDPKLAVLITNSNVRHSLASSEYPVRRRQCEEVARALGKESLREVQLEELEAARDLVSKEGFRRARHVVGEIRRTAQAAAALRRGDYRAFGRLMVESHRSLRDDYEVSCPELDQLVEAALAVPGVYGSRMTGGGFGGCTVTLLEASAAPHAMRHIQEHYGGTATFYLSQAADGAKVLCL
Chain of Thyrotropin receptor (Homo sapiens) (P16473 whole entry, looked up): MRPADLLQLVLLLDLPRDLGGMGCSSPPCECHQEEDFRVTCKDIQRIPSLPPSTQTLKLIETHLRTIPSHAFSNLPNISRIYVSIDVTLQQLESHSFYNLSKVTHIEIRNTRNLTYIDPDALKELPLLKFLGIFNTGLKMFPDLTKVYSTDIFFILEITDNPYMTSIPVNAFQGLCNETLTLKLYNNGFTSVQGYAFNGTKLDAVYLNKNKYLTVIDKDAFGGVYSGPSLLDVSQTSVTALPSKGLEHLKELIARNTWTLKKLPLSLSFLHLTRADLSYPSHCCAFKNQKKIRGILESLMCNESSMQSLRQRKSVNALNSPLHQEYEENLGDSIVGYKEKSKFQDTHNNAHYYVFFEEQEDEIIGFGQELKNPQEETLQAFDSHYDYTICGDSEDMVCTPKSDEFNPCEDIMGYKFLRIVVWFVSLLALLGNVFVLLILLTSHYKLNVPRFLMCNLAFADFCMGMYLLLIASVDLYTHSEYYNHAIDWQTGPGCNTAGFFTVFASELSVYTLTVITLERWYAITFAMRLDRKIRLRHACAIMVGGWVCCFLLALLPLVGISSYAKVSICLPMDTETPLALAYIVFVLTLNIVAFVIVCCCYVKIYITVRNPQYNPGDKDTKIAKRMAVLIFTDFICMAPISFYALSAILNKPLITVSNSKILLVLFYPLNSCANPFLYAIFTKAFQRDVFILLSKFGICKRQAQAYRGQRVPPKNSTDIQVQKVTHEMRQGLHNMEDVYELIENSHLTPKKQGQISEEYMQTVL
Chain of ATPase family AAA domain-containing protein 5 (Homo sapiens) (Q96QE3 whole entry, looked up, the tested form may be a part): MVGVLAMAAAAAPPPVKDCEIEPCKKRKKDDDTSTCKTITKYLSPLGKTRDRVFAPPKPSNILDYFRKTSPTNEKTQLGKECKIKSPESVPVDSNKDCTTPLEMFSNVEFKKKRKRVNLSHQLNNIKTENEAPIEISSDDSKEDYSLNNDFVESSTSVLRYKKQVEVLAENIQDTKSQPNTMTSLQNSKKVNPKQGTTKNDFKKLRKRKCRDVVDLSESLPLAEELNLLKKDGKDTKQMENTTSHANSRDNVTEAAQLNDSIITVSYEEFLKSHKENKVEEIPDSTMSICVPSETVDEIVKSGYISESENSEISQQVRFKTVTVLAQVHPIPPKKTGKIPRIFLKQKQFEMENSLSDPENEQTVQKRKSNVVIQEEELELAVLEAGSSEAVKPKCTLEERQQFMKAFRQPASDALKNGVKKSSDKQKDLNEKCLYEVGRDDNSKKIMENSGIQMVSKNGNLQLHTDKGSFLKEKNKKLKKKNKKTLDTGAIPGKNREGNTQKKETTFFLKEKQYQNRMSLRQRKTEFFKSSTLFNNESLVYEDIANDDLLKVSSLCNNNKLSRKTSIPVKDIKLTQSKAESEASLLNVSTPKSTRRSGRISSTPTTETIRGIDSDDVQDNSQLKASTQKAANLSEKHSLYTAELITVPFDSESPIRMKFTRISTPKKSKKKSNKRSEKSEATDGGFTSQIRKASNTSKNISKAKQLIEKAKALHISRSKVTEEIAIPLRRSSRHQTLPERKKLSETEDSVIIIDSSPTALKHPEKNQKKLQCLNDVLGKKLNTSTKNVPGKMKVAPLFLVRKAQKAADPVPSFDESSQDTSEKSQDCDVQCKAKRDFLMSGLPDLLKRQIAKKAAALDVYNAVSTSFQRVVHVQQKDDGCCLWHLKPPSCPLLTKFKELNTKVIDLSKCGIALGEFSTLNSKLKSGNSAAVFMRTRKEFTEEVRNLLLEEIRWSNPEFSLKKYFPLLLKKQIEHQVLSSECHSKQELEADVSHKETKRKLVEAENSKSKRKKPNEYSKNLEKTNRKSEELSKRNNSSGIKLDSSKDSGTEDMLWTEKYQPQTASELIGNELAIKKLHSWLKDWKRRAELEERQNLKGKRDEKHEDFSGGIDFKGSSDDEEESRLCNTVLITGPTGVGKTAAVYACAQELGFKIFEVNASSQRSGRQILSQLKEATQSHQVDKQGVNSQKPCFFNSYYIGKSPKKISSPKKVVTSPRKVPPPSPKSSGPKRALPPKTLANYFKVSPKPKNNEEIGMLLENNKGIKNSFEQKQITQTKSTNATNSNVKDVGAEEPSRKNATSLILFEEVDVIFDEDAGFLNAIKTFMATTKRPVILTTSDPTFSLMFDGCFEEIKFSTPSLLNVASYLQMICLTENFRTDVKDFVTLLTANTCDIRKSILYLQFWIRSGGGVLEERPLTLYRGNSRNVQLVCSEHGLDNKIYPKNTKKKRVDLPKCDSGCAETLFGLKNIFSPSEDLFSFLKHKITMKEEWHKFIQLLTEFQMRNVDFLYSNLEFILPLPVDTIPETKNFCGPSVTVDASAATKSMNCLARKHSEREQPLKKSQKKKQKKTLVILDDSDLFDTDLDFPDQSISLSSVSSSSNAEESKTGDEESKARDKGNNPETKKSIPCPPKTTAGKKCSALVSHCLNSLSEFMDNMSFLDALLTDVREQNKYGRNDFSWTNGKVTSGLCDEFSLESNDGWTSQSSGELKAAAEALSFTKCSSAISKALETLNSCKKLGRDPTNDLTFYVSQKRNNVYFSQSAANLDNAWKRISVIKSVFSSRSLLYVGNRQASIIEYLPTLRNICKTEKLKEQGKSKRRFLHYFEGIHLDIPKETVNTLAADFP
Chain of phosphoglycerate mutase (Leishmania major) (Q4Q090 1-553): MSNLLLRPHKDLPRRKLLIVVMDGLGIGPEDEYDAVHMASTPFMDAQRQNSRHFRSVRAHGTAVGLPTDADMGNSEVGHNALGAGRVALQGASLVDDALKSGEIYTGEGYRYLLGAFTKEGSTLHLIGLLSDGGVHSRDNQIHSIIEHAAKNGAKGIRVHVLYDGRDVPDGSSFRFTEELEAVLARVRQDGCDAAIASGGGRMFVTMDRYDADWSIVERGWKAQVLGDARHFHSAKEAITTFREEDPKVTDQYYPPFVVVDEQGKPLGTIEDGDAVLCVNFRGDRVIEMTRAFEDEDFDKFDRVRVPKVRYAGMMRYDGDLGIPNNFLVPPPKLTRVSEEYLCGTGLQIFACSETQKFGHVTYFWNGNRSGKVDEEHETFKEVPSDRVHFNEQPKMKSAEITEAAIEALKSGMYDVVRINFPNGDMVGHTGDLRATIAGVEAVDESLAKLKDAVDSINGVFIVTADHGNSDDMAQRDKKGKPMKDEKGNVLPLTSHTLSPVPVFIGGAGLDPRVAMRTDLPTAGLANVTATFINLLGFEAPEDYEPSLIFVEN
Chain of Peptidyl-prolyl cis-trans isomerase NIMA-interacting 1 (Homo sapiens) (Q13526 whole entry, looked up): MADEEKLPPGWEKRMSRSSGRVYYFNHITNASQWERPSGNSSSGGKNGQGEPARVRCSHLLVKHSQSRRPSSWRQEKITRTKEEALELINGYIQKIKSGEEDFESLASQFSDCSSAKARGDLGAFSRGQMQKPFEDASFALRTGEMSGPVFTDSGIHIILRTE
Chain of Thyrotropin-releasing hormone receptor (Homo sapiens) (P34981 whole entry, looked up): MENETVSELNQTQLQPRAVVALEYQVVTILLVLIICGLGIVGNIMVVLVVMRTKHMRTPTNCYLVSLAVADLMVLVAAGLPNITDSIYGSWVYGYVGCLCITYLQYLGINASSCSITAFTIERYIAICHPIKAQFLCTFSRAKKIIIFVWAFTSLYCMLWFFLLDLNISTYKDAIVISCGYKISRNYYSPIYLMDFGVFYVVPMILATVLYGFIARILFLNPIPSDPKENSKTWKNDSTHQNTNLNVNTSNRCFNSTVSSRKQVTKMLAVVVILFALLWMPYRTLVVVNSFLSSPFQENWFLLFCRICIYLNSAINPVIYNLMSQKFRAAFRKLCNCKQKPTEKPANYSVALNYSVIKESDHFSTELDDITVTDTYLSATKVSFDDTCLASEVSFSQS
Chain of Ubiquitin carboxyl-terminal hydrolase 1 (Homo sapiens) (O94782 whole entry, looked up): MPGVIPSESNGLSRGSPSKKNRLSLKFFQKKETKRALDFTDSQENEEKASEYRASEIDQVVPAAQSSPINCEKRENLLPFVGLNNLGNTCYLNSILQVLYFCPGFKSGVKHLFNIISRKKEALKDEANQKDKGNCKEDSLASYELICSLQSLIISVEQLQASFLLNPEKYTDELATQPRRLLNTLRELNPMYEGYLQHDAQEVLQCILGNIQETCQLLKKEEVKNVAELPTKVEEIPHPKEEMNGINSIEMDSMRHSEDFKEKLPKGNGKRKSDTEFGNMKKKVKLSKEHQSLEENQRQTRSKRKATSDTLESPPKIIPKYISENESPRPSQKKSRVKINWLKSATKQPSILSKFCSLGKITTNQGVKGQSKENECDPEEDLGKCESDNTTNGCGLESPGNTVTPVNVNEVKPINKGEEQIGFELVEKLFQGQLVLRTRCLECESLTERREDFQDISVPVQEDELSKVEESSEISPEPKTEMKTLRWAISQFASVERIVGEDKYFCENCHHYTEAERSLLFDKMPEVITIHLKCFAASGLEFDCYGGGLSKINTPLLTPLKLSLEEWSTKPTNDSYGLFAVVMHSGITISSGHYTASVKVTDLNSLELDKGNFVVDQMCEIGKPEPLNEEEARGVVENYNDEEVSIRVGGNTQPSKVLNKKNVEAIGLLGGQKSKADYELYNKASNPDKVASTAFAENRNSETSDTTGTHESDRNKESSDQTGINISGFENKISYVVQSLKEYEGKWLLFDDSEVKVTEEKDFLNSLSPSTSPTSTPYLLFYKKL

Regarding `NC12CC3CC(CC(C3)C1)C2`, the compound was called inactive in assay [1], in assay [2], in assay [7] and in [11]. Besides, the Potency result in [3], in [4], in [5], in assay [6], in assay [8] and in [9] was “inactive” throughout. For the same compound, in assay [10], the Potency entry was “inactive”.

For `Nc1nnc(-c2cccc(Cl)c2Cl)c(N)n1`, the outcome in [2], in assay [12], in assay [7], in assay [18] and in [11] was inactive. The Potency result in [3], in assay [5], in [13], in [14], in assay [6] and in [16] was “inactive” in each case. Besides, the Potency entry in assay [17], in [8], in assay [9] and in [10] was “inactive” each time. The activation in assay [15] was 0.938% (inactive). In assay [16], the viability change is -4.23%.

Consider `CN1CCC(=C2c3ccccc3CC(=O)c3sccc32)CC1`, for which the result in assay [2], in [12], in assay [7], in [18] and in [11] was inactive. The Potency entry in assay [3], in assay [4], in assay [14], in assay [6], in assay [16] and in assay [17] was “inactive” in each case. Besides, the Potency entry in [8], in assay [9], in assay [19] and in assay [10] was “inactive” throughout. Also, the Potency in [5] is 2 µM (active). Also, the viability change in assay [16] is -3.17%.

On to `Cc1cn([C@H]2C=C[C@@H](CO)O2)c(=O)[nH]c1=O`, for which the result in assay [2], in assay [12], in assay [7], in assay [18] and in assay [11] was inactive. Also, the Potency entry in assay [4], in assay [5], in assay [13], in assay [6], in assay [16] and in [17] was “inactive” throughout. The Potency entry in [8], in [9], in assay [19] and in assay [10] was “inactive” in each case. Further, the viability change in [16] came out at 0.63%.

On to `Fc1ccc([C@@H]2CCNC[C@H]2COc2ccc3c(c2)OCO3)cc1`, for which the result in [1], in [12] and in assay [7] was inactive. In addition, the Potency result in assay [4], in [5], in assay [16], in [17], in [8] and in [9] was “inactive” throughout. The Potency result in assay [10] is “inactive”. The activation in assay [15] is 7.94% (inactive). Moreover, the viability change in [16] came to 10.5%.

Regarding `Nc1nc2c(ncn2COC(CO)CO)c(=O)[nH]1`, the result in assay [2], in assay [12], in [7] and in assay [11] was inactive. In addition, the Potency entry in assay [3], in assay [4], in assay [5], in assay [13], in assay [6] and in assay [16] was “inactive” each time. Further, the Potency result in assay [17], in assay [8], in assay [9] and in assay [10] was “inactive” in each case. In addition, the activation in assay [15] is 0.625% (inactive). For the same compound, the viability change in assay [16] was 2.85%.

Consider `CC1COc2c(N3CCN(C)CC3)c(F)cc3c(=O)c(C(=O)O)cn1c23` (stereo not given), for which the result in assay [2], in [12], in assay [7], in assay [18] and in assay [11] was inactive. Besides, the Potency result in assay [3], in assay [4], in assay [5], in [14], in assay [6] and in [16] was “inactive” in each case. The Potency result in assay [17], in assay [8], in assay [9] and in [10] was “inactive” throughout. For the same compound, in [15], the activation was 1% (inactive). Further, the viability change in [16] is 6.09%.

Take `CC(C)NCC(O)COc1ccc(CCOCC2CC2)cc1` (stereo not given): the call in [1], in [2], in [7] and in [11] was inactive. Also, the Potency result in [4], in assay [5], in assay [14], in assay [6], in assay [16] and in assay [17] was “inactive” in each case. Besides, the Potency result in [8], in assay [9] and in [10] was “inactive” each time. In addition, the viability change in assay [16] was -1.98%.
